Screening results deposited in PubChem by National Center for Advancing Translational Sciences (NCATS).
WRN helicase inh-1 = inhibitors of human WRN helicase | Potency, µM (series often up to 114 µM), without a hit: top-dose activity change, negative = inhibition, usual class: inhibitors | AID 651768 | 360,000 compounds, 0.46% hits | WRN helicase unwinding, fluorescent forked duplex, kinetic | Q14191; further: on the % scale 0 is the no-effect control and ±100 the full control effect; nearly all actives have a fitted effect of over 55% in size
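Screening of the MLSMR collection measured strand separation of a quenched forked DNA duplex (100 nM) by 20 nM WRN with 2 mM ATP, all final. Compounds were preincubated with enzyme 15 min at room temperature.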
BLM helicase inh-1 = inhibitors of human Bloom syndrome helicase BLM; P54132; recombinant BLM DNA unwinding, fluorescence dequenching; Potency, µM (highest dose often 56.1 µM), for inactives: at the highest dose activity change, negative = inhibition, hits mostly inhibitors; 350,000 compounds, 0.2% hits; AID 2528;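 further: plate controls were vehicle for no effect and no enzyme for full effect; nearly all actives have a fitted effect of over 35% in size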
L3MBTL1 block = inhibitors of human L3MBTL1; AID 485360; 230,000 compounds, 0.66% hits; Q9Y468; Potency, µM (series often up to 57.1 µM), inactives show top-dose activity, negative = inhibition, usual class: inhibitors; AlphaScreen L3MBTL1–H3K9me1 peptide binding; further: on the % scale 0 is the no-effect control and ±100 the full control effect; nearly all actives have a fitted effect of over 60% in size
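L3MBTL1 (50 nM) pre-complexed 30 min with biotinylated H3(1-15)K9me1 peptide (75 nM), then compounds added for 30 min at room temperature; AlphaScreen streptavidin donor/nickel chelate acceptor beads (10 ug/mL final) read after 30 min dark incubation.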
RECQ1 helicase = blocks DNA unwinding by human RECQ1. Potency, µM (top dose mostly 57.3 µM), inactives show at the highest dose activity, negative = inhibition, hits mostly inhibitors. P46063. 240,000 compounds, 0.54% hits. RECQ1 DNA unwinding, red fluorescence kinetic read. AID 2549;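 further: plate controls were vehicle for no effect and no enzyme for full effect; nearly all actives have a fitted effect of over 30% in size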
Target sequence (P46063 whole entry, looked up): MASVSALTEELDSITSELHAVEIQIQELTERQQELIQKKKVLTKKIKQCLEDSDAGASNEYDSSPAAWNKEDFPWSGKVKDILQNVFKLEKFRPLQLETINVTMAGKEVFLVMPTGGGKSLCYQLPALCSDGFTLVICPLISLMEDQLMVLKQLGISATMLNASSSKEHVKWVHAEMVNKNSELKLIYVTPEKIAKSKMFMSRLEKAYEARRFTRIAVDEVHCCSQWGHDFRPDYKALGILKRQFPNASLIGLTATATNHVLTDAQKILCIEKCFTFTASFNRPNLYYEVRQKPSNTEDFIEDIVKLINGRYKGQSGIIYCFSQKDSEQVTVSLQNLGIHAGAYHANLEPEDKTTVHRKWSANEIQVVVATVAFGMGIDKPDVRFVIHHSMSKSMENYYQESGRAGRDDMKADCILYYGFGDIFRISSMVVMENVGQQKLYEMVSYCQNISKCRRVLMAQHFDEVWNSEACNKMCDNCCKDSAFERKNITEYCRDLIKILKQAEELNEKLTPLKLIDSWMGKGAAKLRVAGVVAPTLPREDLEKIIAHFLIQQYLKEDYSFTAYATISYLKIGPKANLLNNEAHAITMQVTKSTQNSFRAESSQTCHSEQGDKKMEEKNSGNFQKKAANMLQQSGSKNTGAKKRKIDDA
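50 nM RECQ1T1 preincubated 15 min with compound in Tris pH 8.0 buffer with MgCl2, DTT, Tween-20 and 2.5 ug/ml poly(dI-dC); started with 200 nM TAMRA/BHQ-2 forked duplex and 2 mM ATP. Unwinding read as fluorescence (525/598 nm), two reads 2 h apart.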
FEN1 inhibitor = inhibitors of human flap endonuclease 1; P39748; AID 588795; Recombinant FEN1 flap cleavage, fluorescence, 15 min; 390,000 compounds, 0.35% hits; Potency, µM (highest dose often 114 µM), without a hit: at the highest dose activity change, negative = inhibition, hits mostly inhibitors; further: on the % scale 0 is the no-effect control and ±100 the full control effect; nearly all actives have a fitted effect of over 65% in size
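FEN1 at 10 nM, compound pretreatment for 15 min (room temperature), 50 nM final substrate to initiate; endpoint reads at 0 and 15 min; DMSO-only plates used as vehicle background.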
WRN helicase inh-2 = WRN helicase inhibition, cherry-pick retest | WRN helicase DNA unwinding, fluorescence kinetic | AID 720497 | 610 compounds, 63% hits | shares compounds with WRN helicase inh-1 | Potency, µM (doses to about 57.1 µM), without a hit: at the top dose activity, negative = inhibition, hits mostly inhibitors; further: nearly all actives have a fitted effect of over 65% in size
TO displacement = binds DNA, flagged in WRN inhibitor counterscreen; shares compounds with WRN helicase inh-1; Potency, µM (titrated, usually from 57.1 µM), without a hit: at the highest dose activity change, negative = inhibition, most hits filed as inhibitors; AID 720499; 610 compounds, 10% hits; thiazole orange DNA binding displacement, fluorescence;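 further: drop in dye fluorescence marks compound binding to DNA; on the % scale 0 is the no-effect control and ±100 the full control effect; nearly all actives have a fitted effect of over 60% in size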
BLM helicase inh-2 = blocks human BLM helicase in WRN counterscreen; shares compounds with WRN helicase inh-1; AID 720503; 610 compounds, 60% hits; Potency, µM (doses to about 57.1 µM), without a hit: at the top dose activity change, negative = inhibition, most hits filed as inhibitors; Recombinant BLM helicase DNA unwinding, red fluorescence; further: nearly all actives have a fitted effect of over 60% in size
* hit, by the source's call; i = inactive; ? = inconclusive; nt = no result given; [ ] = another dose, or the depositor's remark. Rows were chosen to be rich in hits. Some 0.99% of all compounds tested hit in one or more screens of this group. The call rests on the fitted dose curve; in most records, active means well fitted curve in the direction sought with a large enough effect; inconclusive means small, poorly fitted or top-dose-only effect, or another doubt; inactive means no such curve, though single readings can be large; an effect the other way counts as inactive or inconclusive. Potency means the concentration at half of the fitted maximal effect.

SMILES	WRN helicase inh-1	BLM helicase inh-1	L3MBTL1 block	RECQ1 helicase	FEN1 inhibitor	WRN helicase inh-2	TO displacement	BLM helicase inh-2
C(#Cc1ccccc1)C[N+]1(CC#Cc2ccccc2)CCCC1	1%	4%	7%	-3%	1%	nt	nt	nt
CC(=O)N(C1=C(Cl)C(=O)c2ccccc2C1=O)C1CCCCC1	14µM*	-1%	?	-1%	?	-27%	-16%	?
CC1Nc2ncnc(N3CCN(c4ccccn4)CC3)c2N(Cc2ccccc2)C1=O (centres undefined)	-2%	nt	-4%	nt	7%	nt	nt	nt
CC(=O)c1cccc(NC(=O)C2CCN(S(C)(=O)=O)CC2)c1	3%	-1%	nt	2%	9%	nt	nt	nt
COc1cc(C(C)=O)ccc1OCC(=O)NCc1ccccc1CN1CCCC1	4%	nt	nt	nt	nt	nt	nt	nt
O=C1C=C(N2CCOCC2)c2cccc3cccc1c23	-21%	nt	nt	nt	nt	nt	nt	nt
COc1ccc(OC)c2nc3c(C(=O)NCCN(C)C)cccc3nc12	13µM*	nt	nt	nt	14µM*	14µM*	11µM*	22µM*
COc1ccc(C(=O)Nc2ccc3nc(C)sc3c2)cc1OC	2%	4%	nt	-5%	7%	nt	nt	nt
CCN(CC)CCCNC(=O)c1ccc(-c2nc(CN3CCc4ccccc43)c(C)o2)cc1	nt	5%	nt	nt	-13%	nt	nt	nt
CCOC(=O)c1nn(-c2ccccc2C)c(=O)c2c(N)scc12	?	-8%	0%	-2%	-4%	?	35%	?
Oc1ccc(O)c(Cc2nc3ccccc3[nH]2)c1	89µM*	-4%	-18%	i	-21%	22µM*	?	6.8µM*
N#Cc1ncc(Cc2ccccc2)nc1C#N	1.7µM*	-13%	-12%	nt	8%	-10%	-7%	-19%
O=C(O)c1[nH]c2ccccc2c1C(c1cc(Cl)cc([N+](=O)[O-])c1O)c1c(C(=O)O)[nH]c2ccccc12	45µM*	-5%	-27%	nt	79µM*	22µM*	-11%	?
CCNc1nc(NCC)n2c(SCC(=O)Nc3ccc(NC(C)=O)cc3)nnc2n1	0%[11.6 µM]	nt	-40%	nt	1%	nt	nt	nt
CCCN1C(=O)/C(=C\C=C2\N(CC)c3ccccc3C2(C)C)SC1=S	4.2µM*	-2%	?	i	?	14µM*	i	11µM*
COc1cc2nc(N3CCOCC3)nc(NC3CC3)c2cc1OC	nt	nt	nt	nt	-16%	nt	nt	nt
Nc1nccc2c1ncn2C1OC(CO)C(O)C1O (centres undefined)	-4%	nt	nt	nt	nt	nt	nt	nt
COc1cc(OC)c(C2NC(=O)CCC2[N+](=O)[O-])cc1OC (centres undefined)	4%	-2%	nt	nt	2%	nt	nt	nt
C/C(=N\Nc1nc2ccccc2[nH]1)c1ccc(N2CCOCC2)cc1	-7%	-12%	-19%	-12%	0%	nt	nt	nt
COc1cccc(C(c2c(C)[nH]n(-c3ccccc3)c2=O)c2c(C)[nH]n(-c3ccccc3)c2=O)c1OC	?	-4%	-1%	-4%	-24%	-11%	-10%	-11%
CC1=C(C)CS(=O)N(S(=O)(=O)c2ccccc2)C1 (centres undefined)	40µM*	-12%	nt	-5%	?	-13%	-5%	-17%
COc1cccc(/C=C2/C(=O)NN(c3ccc(Br)cc3)C2=O)c1O	0.67µM*	-7%	5%	nt	-8%	17µM*	-23%	6.8µM*
Cc1c(Cc2ccccc2)c(=O)oc2c(O)c(O)ccc12	28µM*	13µM*	-11%	i	?	6.8µM*	-17%	6.8µM*
Cc1ccc(N=Cc2cc(Cc3ccccc3Cl)cc([N+](=O)[O-])c2O)c(O)c1	28µM*	16µM*	nt	?	-32%	24µM*	?	22µM*
O=C(O)CN1C(=O)/C(=C\C(Br)=C\c2ccccc2)SC1=S	?	-5%	nt	nt	?	22µM*	-7%	22µM*
SMILES	WRN helicase inh-1	BLM helicase inh-1	L3MBTL1 block	RECQ1 helicase	FEN1 inhibitor	WRN helicase inh-2	TO displacement	BLM helicase inh-2
O=C(Nc1cccc(-c2cnc3ccccc3n2)c1)c1cccc(NC(=O)c2ccco2)c1	?	-13%	nt	?	-26%	-29%	1%	?
COc1ccc(-c2cn3nc(N4CCCC(C(=O)Nc5ccccc5F)C4)sc3n2)cc1 (centres undefined)	nt	-5%	nt	nt	10%	nt	nt	nt
COc1ccc(/C=N/NC(=O)c2ccccc2OC)cc1COc1ccccc1[N+](=O)[O-]	?	?	nt	nt	3%	?	-5%	-20%
COc1ccc(/C=C2\C(=O)ON=C2c2ccccc2)cc1	32µM*	-5%	nt	nt	-10%	-23%	-4%	-25%
CC1(C)CC(=O)C(C=NCc2ccccn2)=C(O)C1	-7%	-2%	2%	-5%	1%	nt	nt	nt
O=C(NC(=S)N1CCc2ccccc21)c1ccccc1	6%	0%	-13%	-8%	-3%	nt	nt	nt
Cc1ccc(C(=O)NNC(=O)c2ccc(S(=O)(=O)N3CCCCC3)cc2)cc1	35µM*	nt	5%	nt	-16%	-17%	-2%	?
CC1CCCC(NS(=O)(=O)c2cccc3nsnc23)C1C (centres undefined)	13%	0%	nt	nt	7%	nt	nt	nt
COc1ccc(NC(=O)/C(Cl)=C(/Cl)S(=O)(=O)Cc2ccccc2)cn1	12µM*	-7%	nt	-22%	-16%	?	-11%	-30%
N#CCCn1nc(-c2ccc(Br)cc2)cc1Nc1ccccc1NC(=O)C(F)(F)F	-7%	-9%	-5%	-11%	-17%	nt	nt	nt
Oc1ccc(/C=N/Nc2nc(-c3cccnc3)nc3ccccc23)c(O)c1	-31%	-23%	-27%	-1%	-33%	nt	nt	nt
O=C1C(Cl)=C(NC(=O)c2ccccc2)C(=O)C(Cl)=C1NC(=O)c1ccccc1	20µM*	-8%	nt	nt	79µM*	-19%	22µM*	-26%
Nc1c(S(=O)(=O)O)cc(NC(=O)c2ccccc2)c2c1C(=O)c1ccccc1C2=O	28µM*	?	nt	nt	?	12µM*	11µM*	19µM*
COc1ccccc1OCc1nnc(SCC(=O)NCc2ccco2)n1Cc1ccco1	?	-21%	?	-20%	?	19µM*	-4%	12µM*
N=C(N)c1ccc(N=Nc2c(O)ccc3c2[nH]c2ccccc23)cc1	11µM*	nt	nt	nt	28µM*	8.6µM*	24µM*	19µM*
Oc1c(C=C2N=c3ccccc3=N2)sc(=S)n1C1CCCCC1	3%	-6%	2%	-1%	-5%	nt	nt	nt
O=C1C(Nc2ccccc2)=CC(=O)c2ncccc21	nt	-27%	nt	-9%	nt	nt	nt	nt
COc1ccc(-c2cc(C(=O)Nc3cc(C)on3)no2)cc1	-3%	5%	-1%	-1%	-12%	nt	nt	nt
COc1ccc(CN(C)C(=O)CNC(=O)c2ccc(C)cc2)cc1	-8%	-5%	nt	nt	-1%	nt	nt	nt
